Compound activity: PubChem, National Center for Advancing Translational Sciences (NCATS)
The full list was thinned out, with hits kept by preference.
Pf Dd2 growth – qHTS Primary assay for Inhibitors of Plasmodium falciparum Dd2 growth in vitro. 4.3% of 120,000 active. P. falciparum Dd2 growth, SYBR Green, 72 h. Potency, µM (highest dose often 28.9 µM), hits mostly inhibitors; active means well fitted inhibition curve with a large enough effect; further: nearly all actives have a fitted effect of over 65% in size
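Infected erythrocytes (Dd2, 0.3% parasitemia, 2.5% hematocrit final) are added to compound in RPMI-1640/Albumax II medium, grown 72 h at 37C in low oxygen, then lysed with saponin/Triton-X containing SYBR Green and read by fluorescence.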
Each line names hits and unclear results; the compound was inactive in the other large screens.

CC(=O)N1CCOC[C@H](Oc2ccc(C(F)(F)F)cn2)C1	none
CCOC(=O)c1c(C)oc2nc(C)nc(NCCc3ccc(C)cc3)c12	none
COc1ccc(Cn2cc(C(=O)c3ccc(C)c(C)c3)c(=O)c3ccccc32)cc1	Pf Dd2 growth 11µM
CC(C)NC(=O)c1ccc(-n2c(-c3ccccc3)cc3c2CCCCC3)cc1	none
O=C(CSc1nccn1C1CCCC1)Nc1cccc(F)c1	none
CC(=O)c1ccc(NC(=O)c2sc(-n3nc(C)c(Cc4ccc5c(c4)OCO5)c3C)nc2C)cc1	none
COc1ccc2[nH]cc(CCNC(=O)c3cnn(-c4ccc(C)cc4)c3C3CCN(C(=O)OC(C)(C)C)CC3)c2c1	Pf Dd2 growth 3.16µM
COc1cc(NC(=O)C2=NO[C@@H]3CN(Cc4ccc(F)cc4)C[C@H]23)ccc1F	none
CCCNC(=O)CSc1nc(-c2ccc(OC)cc2)cc(C(F)(F)F)n1	none
CCOCCCNC(=O)c1c[nH]c2ccc(S(=O)(=O)Nc3cccc(Cl)c3C)cc2c1=O	none
COc1cccc(C2=NOC(C(=O)NC(C)(C)C)C2)c1 (stereo not drawn)	none
OCC1CN(c2ccncn2)CC12CCN(C1CCSCC1)CC2 (stereo not drawn)	none
C[C@H]1[C@@H]2[C@@H](O)C([C@H](C)C(=O)NCc3ccccn3)CC[C@@]2(C)CC[C@@H]1NC(=O)c1ccc(C#N)cc1 (stereo partly drawn)	Pf Dd2 growth 8.9µM
CCOC(=O)/C(C#N)=C/c1ccc(-c2ccccc2)o1	none
CC(C)C12CN3CC(C(C)C)(CN(C1)C3c1ccccn1)C2=O (stereo not drawn)	Pf Dd2 growth 8.9µM
CC(=O)Nc1cccc(-c2cnc3n[nH]c(-c4ccc(F)cc4C)c3n2)c1	none
O=C(CC1CCCCC1)N1CCN(C(=O)N2CC3CC(C2)[C@H]2CCCC(=O)N2C3)CC1 (stereo partly drawn)	none
Cc1cccc(O[C@H]2COCCN(c3nc4ccccc4o3)C2)n1	none
CC(=O)Nc1ccc(C(=O)N2CCC3(CC2)CN(C(=O)NC(C)C)Cc2ccccc2O3)cc1	none
Cc1ccc(CNC(=O)c2c(Nc3c(C)cccc3C)sc(C(=O)c3ccccc3)c2N)cc1	none
O=C(NCc1ccc2c(c1)CCN2C(=O)c1ccc(F)cc1)c1c(F)cccc1F	none
CCC(=O)NCc1cccnc1Oc1ccccc1OC	none
Cc1ccc(-n2nc(C(=O)NCc3ccc(F)cc3Cl)c3c4ccccc4n(C)c3c2=O)cc1	none
CC1(C)[C@H]2CC[C@@H](CNC(=O)c3cc(F)ccc3Br)[C@@H]1C2	none
N#Cc1ccc(C(=O)NC2CCN(c3cc(-c4ccccc4)[nH]n3)CC2)cc1	none
COc1ccc(OC)c(NC(=O)c2cccn2-c2nnc(N3CCCCC3)s2)c1	none
COc1ccccc1C(O)c1nc(Nc2cccc(F)c2)n[nH]1 (stereo not drawn)	none
Cc1noc(C)c1-c1cc2cc(C(C)C)oc2c(-c2c(C)noc2C)n1	none
COCCNC(=O)[C@H]1C[C@H](Oc2ccccc2)CN1Cc1ccc2[nH]ccc2c1	none
CC1CCCN(S(=O)(=O)c2ccc3c(c2)c(=O)nc2ccccn23)C1 (stereo not drawn)	none
COCC(=O)N1CCN(C(=O)c2cccnc2)C[C@@H]1C(=O)N[C@@H](Cc1ccc(OC)cc1)C(=O)OC	none
O=C1CO[C@H]2CN(Cc3ccncc3)C[C@H]2N1Cc1ccc(F)cc1	none
Cc1ccc(-c2ncc(C(=O)N3CCCCC3CN)c(=O)[nH]2)cc1 (stereo not drawn)	none
COc1ccc(-c2nn(C)c3sc(C(=O)Nc4cc(OC)c(OC)c(OC)c4)cc23)cc1OC	Pf Dd2 growth 11.2µM
CCCCNc1cc(N2CCN(C3CCCCC3)CC2)c2noc3c2c1C(=O)c1ccccc1-3	Pf Dd2 growth 2.5µM
O=C(NCc1ccc(F)cc1)c1ccc(CSc2nc3ccncc3n2Cc2ccc(F)cc2)cc1	Pf Dd2 growth 11.2µM
CCc1noc(-c2cccc(-n3ccnc3-c3cc4n(n3)CCCNC4)c2)n1	none
O=C(O)C[C@@H]1CCN(C(=O)c2ccco2)C[C@@H]1CCN1CCN(c2ccccc2)CC1	none
COc1ccc(C(=O)N[C@@H]2CCC[C@@H]2C(=O)NCc2ccncc2)cc1	none
COC[C@H]1C[C@@H](NC(=O)c2cc(C)oc2C)[C@H](O)[C@@H]1O	none
CC1(CNC(=O)NC2CCCC2)CCOCC1	none
COc1ccc(S(=O)(=O)NCCc2csc(-c3ccc(F)cc3)n2)cc1	none
Cc1noc(-c2ccn3c(CNC(=O)c4ccccn4)nnc3c2)n1	none
N#Cc1cccc(CN2CCCC(c3nc(-c4cccnc4)no3)CCNC(=O)CC2)c1 (stereo not drawn)	Pf Dd2 growth 5µM
O=C(NCc1cccnc1)C1CCC(=O)N1C1CCN(C(=O)c2ccc(F)cc2)CC1 (stereo not drawn)	none
O=C1c2c(nc(CNCc3cccc(Cl)c3)n2Cc2ccccc2)NCCN1Cc1ccccc1F	none
CCOc1ccc(-c2cn3c(n2)sc2cc(C(=O)N4CCCC(C)C4)ccc23)cc1 (stereo not drawn)	Pf Dd2 growth 7.08µM
Cc1ccc(-c2nc3ccccn3c2Nc2ccc3c(c2)OCO3)cc1	none
COc1ccc(-c2ccnc(N[C@H]3CO[C@H]4[C@@H]3OC[C@@H]4NC(=O)Nc3cccc(C#N)c3)n2)cc1	none
O=C(c1cccc(F)c1)N1C[C@@H](CO)[C@H](c2ccncc2)C1	none
CN1CCN(C(=O)c2cc3c(s2)CCN(C(=O)c2ccc(Cl)cc2)C3)CC1	Pf Dd2 growth 11µM
Cc1ccccc1NC(=O)Cn1nc2n(c1=O)CCCC2	none
FC(F)(F)c1cccc(Nc2ncc(-c3cccnc3)c3c2OCC3)c1	Pf Dd2 growth 8.9µM
Cc1ccc(-c2cc3c(=O)n(CCNC(=O)Cc4ccsc4)ccn3n2)c(C)c1	none
CSc1cccc(N2C(=O)[C@@H]3C[C@@H](NC(=O)c4cccn4C)CCN3C2=O)c1	Pf Dd2 growth 10µM
COCCNC(=O)Cc1csc2nc(C)c(-c3cc(C)n(-c4ccccc4F)n3)c(=O)n12	none
Cc1cc(Cl)ccc1OCC(=O)N1CCC(c2nc3ccccc3s2)CC1	none
Cc1ccc(NC(=O)Cn2c(=O)n(Cc3nc(C)no3)c(=O)c3ccccc32)c(Cl)c1	none
COc1ccc(S(=O)(=O)N2CCN(c3ccccc3F)CC2)cc1-c1noc(C)n1	none
COC1CCC12CCN(C(=O)COc1ccc(F)cc1)CC2 (stereo not drawn)	none
CC1CCN(CC[C@@H]2CC[C@H](O)[C@@H](C(=O)Nc3ccccc3)O2)CC1	none
Cc1cccc(OCC(=O)N(Cc2cccs2)c2ccc(Cl)cc2)c1C	none
COc1ccc(Cc2c(C)nn(-c3nc(C)c(C(=O)Nc4ccc(C)cc4C)s3)c2C)cc1	none
COC(=O)c1c(NC(=O)c2cc(OC)c(OC)c(OC)c2Br)sc2c1CCC(C)C2 (stereo not drawn)	none
COc1ccc(-c2noc(CC3CCN(C(=O)CCCc4ccccc4)CC3)n2)cc1	none
COc1ccc2cc(C(=O)N3CCC4(CC3)CC(Cc3nc(C)no3)CCO4)[nH]c2c1 (stereo not drawn)	none
CCOCCCNC(=O)CCc1nnc2ccc(N3CCN(c4cccc(OC)c4)CC3)nn12	none
Cc1ccnc(N2CC3CCC(C2)N3CC(F)(F)F)c1[N+](=O)[O-]	none
Cc1ccc(NC(=O)C2CCN(S(=O)(=O)c3cccc4nonc34)CC2)cc1C	none
CC(C)(C)OC(=O)N1CC(NCc2ccccn2)C1	none
CN1CCCCCCN(S(=O)(=O)c2ccccc2)[C@H]2CCC[C@H]2C1=O	Pf Dd2 growth 4µM
c1ccc(CN2CCNc3cnc(Nc4ccncn4)cc3C2)cc1	none
CCOc1ccccc1NC(=O)Cn1ncc2c(=O)oc3ccc(C)cc3c21	none
COc1ccc(CCNC(=O)c2ccc3c(c2)ncn3-c2ccc(C(C)C)cc2)cc1OC	Pf Dd2 growth 11µM
Fc1ccc(-c2noc([C@@H]3CCCN3Cc3ccc(Cl)cc3)n2)nc1	none
COC(=O)CNC(=O)N1CCC2(CC1)CC(Cc1ccc(OC)cc1)CCO2 (stereo not drawn)	none
CCN(CC)C(=O)c1sc(NC(=O)C(C)Sc2nc(-c3ccccc3)cc(C(F)(F)F)n2)c(C(=O)OC)c1C (stereo not drawn)	Pf Dd2 growth 0.35µM
